# From PubChem BioAssay (NCATS)
# Results filed as inconclusive are left out. Active and inactive are the calls of the source. Calls follow the shape of the dose curve; as a rule, active = well fitted cell-killing curve with a large enough effect; inconclusive = small, poorly fitted or top-dose-only effect; inactive = no such curve, though single readings can be large or run the other way.
# Experiment: qHTS of pediatric cancer cell lines to identify multiple opportunities for drug repurposing: Primary screen for NB-EBc1 cells (AID 1347095)
# Settings: NB-EBc1 neuroblastoma viability, CellTiter-Glo luminescence, 48 h; series mostly up to 46 µM; activity change, negative = cytotoxic: at the top concentration
# Description: Drug repurposing or repositioning has been offered as a strategy for drug development in oncology programs. This approach has special potential for childhood cancers and other rare or orphan diseases, where the expected return on new drug development has been a disincentive to pharmaceuticals. […] In this project we exploit the poly-pharmacology of drugs to discover new indications via phenotypic screening of a panel of 19 well-characterized cell lines derived from solid tumors seen in children and adolescents. The goal is to identify approved drugs with previously unrecognized anticancer properties that has the potential to reveal new mechanisms and biological processes involved in carcinogenesis or drug resistance. We employed a titration-based paradigm (quantitative high-throughput screening or qHTS), where all compounds were tested at multiple concentrations for their effect on cell viability. Concentration-response curves (CRCs) were derived directly from the primary screen, and both potency and efficacy values were used to identify compounds with robust bioactivity profiles. We screened the NIH Chemical Genomics Center (NCGC) Pharmaceutical Collection (NPC) and Mechanism Interrogation Plate (MIPE) small molecule collections of approved and investigational compounds against these cell lines; and measured metabolically active cells after 48 hours of compound treatment as a proxy for cell viability. […] Assay Submitter: Nathalia J. Martinez, National Center for Advancing Translational Sciences, National Institutes of Health, Rockville, MD, USA; email: natalia.martinez@nih.gov Shen, M et al. Quantitative high-throughput phenotypic screening of pediatric cancer cell lines identifies multiple opportunities for drug repurposing. Oncotarget 2017 Dec 19;9(4):4758-4772. PMID 29435139.
# The cells were obtained from University of North Carolina (UNC), Pediatric Preclinical Testing Program (PPT), and Coriell Institute (CI). qHTS cell viability assay: Cells were assayed in growth media at a density of 500-1,000 cells/well. Five microliters of cells were dispensed into 1,536-well, white, solid-bottom, TC-treated plates (Greiner Bio One) using a multidrop dispenser and incubated at 37 degrees C, 5% CO2, under a humidified atmosphere for 5 hours. Twenty-three nanoliters of compounds and controls (neutral control DMSO or positive control bortezomib at final concentration of 2.3 µM) were subsequently transferred by Kalypsys pintool. For primary screens, the MIPE collection was tested at 11-point dilutions (final concentrations range from 0.78 nM to 46 µM) and the NPC collection at 8-point dilutions (final concentrations range from 0.59 nM to 46 µM). Compounds tested in follow-up screens were assayed at 11-point dilutions. Cells were incubated for 48 hours, followed by addition of 3 µL of CellTiter-Glo (Promega). After a 15 min incubation at room temperature, samples were analyzed for luminescence intensity using a ViewLux High-throughput CCD imager equipped with clear filters.
# Potency is read from the fitted curve at half-maximal effect.
Structure (SMILES),"activity change, negative = cytotoxic",Potency
CN(N=O)C(=O)N[C@H]1C(O)OC(CO)[C@@H](O)[C@H]1O (stereo not given in full),-14.5% (inactive),
CC(C)[C@H](CO)Nc1nc(Nc2cccc(Cl)c2)c2ncn(C(C)C)c2n1,,18.7 µM (active)
O=C(O)CCCCC(CCSCc1ccccc1)SCc1ccccc1 (stereo not given),0.742% (inactive),
CC1(C)[C@H](O[C@H]2O[C@H](C(=O)O)[C@@H](O)[C@H](O)[C@H]2O[C@@H]2O[C@H](C(=O)O)[C@@H](O)[C@H](O)[C@H]2O)CC[C@@]2(C)[C@H]1CC[C@]1(C)[C@H]2C(=O)C=C2[C@H]3C[C@@](C)(C(=O)O)CC[C@]3(C)CC[C@]21C,11.9% (inactive),
CC(=O)O[C@H]1C[C@@H]2CC[C@H]3[C@H]4C[C@H]([N+]5(C)CCCCC5)[C@@H](OC(C)=O)[C@@]4(C)CC[C@@H]3[C@@]2(C)C[C@H]1N1CCCCC1,29% (inactive),
COC(=O)[C@@H]1CC2=CC(=O)CC[C@]2(C)[C@@]23O[C@@H]2C[C@@]2(C)[C@H](CC[C@@]24CCC(=O)O4)[C@@H]13,8.04% (inactive),
c1cc(N[C@@H]2CCNC2)nc(-c2cnc3ccc(-c4cn[nH]c4)cn23)c1,8.41% (inactive),
CCOC(=O)N1CCN([N+]([O-])=NOc2ccc([N+](=O)[O-])cc2C#N)CC1,,5.26 µM (active)
CCn1c(=O)c2c(nc(C=Cc3ccc(OC)c(OC)c3)n2C)n(CC)c1=O,59.7% (inactive),
CN1[C@H]2CC(OC(=O)[C@@H](CO)c3ccccc3)C[C@H]1[C@H]1O[C@H]12 (stereo not given in full),11.5% [at 16.1 µM] (inactive),
Cc1ccc2nc(NCCN)c3ncc(C)n3c2c1,,7.43 µM (active)
C=C1C(=CC=C2CCC[C@]3(C)[C@@H]([C@H](C)CCCC(C)(C)O)CC[C@@H]23)C[C@@H](O)C[C@@H]1O,,2.96 µM (active)
Nc1ccn(C[C@@H](CO)OCP(=O)(O)O)c(=O)n1,32.1% [at 16.1 µM] (inactive),
Oc1cc(-c2nc(-c3ccccc3)[nH]c2-c2ccncc2)ccc1Cl,,3.72 µM (active)
N[C@H]1CN(c2c(F)cc3c(=O)c(C(=O)O)cn(C4C[C@@H]4F)c3c2Cl)CC12CC2 (stereo not given in full),69.4% (inactive),
CC(C)(C)[C@H](NC(=O)c1ccc(N)c(Cl)c1)C(=O)N1CCC[C@@H]1C(=O)N[C@H](C#N)CC(=O)O,14.9% [at 4.84 µM] (inactive),
COc1cc(C)c(C=CC(C)=CC=CC(C)=CC(=O)O)c(C)c1C,11.4% (inactive),
CN(C)c1ccc2cc(C(=O)N[C@@H](CCCN=C(N)CCl)C(=O)NCc3ccccc3)ccc2c1,,23.5 µM (active)
O=C1NC(O)CCN1[C@@H]1O[C@H](CO)[C@H](O)[C@H]1O (stereo not given in full),2.07% (inactive),
C[C@@H](Oc1ccc2[nH]nc(C=Cc3cnn(CCO)c3)c2c1)c1c(Cl)cncc1Cl,,0.0935 µM (active)

Structure (SMILES),"activity change, negative = cytotoxic",Potency
COc1cccc2c1C(=O)c1c(O)c3c(c(O)c1C2=O)C[C@@](O)(C(=O)CO)C[C@@H]3O[C@H]1C[C@H](N)[C@H](OC2CCCCO2)[C@H](C)O1 (stereo not given in full),,0.296 µM (active)
CCCCCCCCCCCC(CC1OC(=O)C1CCCCCC)OC(=O)C(CC(C)C)NC=O (stereo not given),,18.7 µM (active)
Cn1cnc(=N)c2[nH]cnc21,,0.662 µM (active)
O=C1c2c(O)cccc2[C@@H]([C@@H]2O[C@H](CO)[C@@H](O)[C@H](O)[C@H]2O)c2cc(CO)cc(O)c21,9.7% (inactive),
CN[C@@H]1C[C@H]2O[C@@](C)([C@H]1OC)n1c3ccccc3c3c4c(c5c6ccccc6n2c5c31)C(=O)N[C@H]4O,,0.166 µM (active)
C=CC(=O)Nc1cccc(Nc2nc(NC3CCC(N(C)C)CC3)nc3c2ncn3C(C)C)c1 (stereo not given),,0.166 µM (active)
CN1CCCN(C(=O)c2cccc(-c3ccc(C=C4C(=O)Nc5ccc(Cl)cc54)o3)c2)CC1,,3.32 µM (active)
CC(C)NC[C@@H](C(=O)N1CCN(c2ncnc3c2[C@H](C)C[C@H]3O)CC1)c1ccc(Cl)cc1,,0.833 µM (active)
O=C(O)CCCCCC(=O)NN=C1CCCC1,7.61% (inactive),
CS[C@H]1SC[C@@H]2C(=O)N(C)[C@H](C(C)C)C(=O)OC[C@H](NC(=O)c3cnc4ccccc4n3)C(=O)N[C@H](C)C(=O)N(C)[C@@H]1C(=O)N(C)[C@H](C(C)C)C(=O)OC[C@H](NC(=O)c1cnc3ccccc3n1)C(=O)N[C@H](C)C(=O)N2C,13.2% (inactive),
Cc1cc(O)c2c(c1)C(=O)c1cccc(O)c1C2=O,15.9% (inactive),
CCOC(=O)N1CCN([N+]([O-])=NOc2ccc([N+](=O)[O-])cc2[N+](=O)[O-])CC1,,5.26 µM (active)
CC(=O)N1CCN(c2ccc(OCc3nn(C)c(C)c3-c3cccc4c(CCCOc5cccc6ccccc56)c(C(=O)O)n(Cc5cccnc5)c34)cc2)CC1,,0.418 µM (active)
Nc1cccc2c1C(=O)N(C1CCC(=O)NC1=O)C2=O (stereo not given),-11.4% (inactive),
C[C@H](NC(=O)C(C#N)=Cc1cccc(Br)n1)c1ccccc1,,7.43 µM (active)
CCN(C(=O)c1c(O)c2c(Cl)cccc2n(C)c1=O)c1ccccc1,-4.44% (inactive),
CC(=O)N[C@H]1[C@@H]([C@H](O)[C@H](O)CO)OC(C(=O)O)=C[C@@H]1N=C(N)N,0.58% (inactive),
OC[C@@H](O)[C@@H](O)[C@H](O)[C@@H](O)CO,17.6% (inactive),
CCc1cnn2c(NCc3ccc[n+]([O-])c3)cc(N3CCCC[C@@H]3CCO)nc12,,0.0187 µM (active)
O=C(C[C@@H]1CC=CCCC(=O)O[C@H](c2ccccc2)CNC1=O)NCc1ccc(Cl)cc1,-22.9% (inactive),
